From paper PMC7862700, “An all-to-all approach to the identification of sequence-specific readers for epigenetic DNA modifications on cytosine”

Columns and labels:
Test in all cases: DAPPL (digital affinity profiling via proximity ligation, sequencing); 10 mM Tris-HCl pH 7.5, 50 mM NaCl, 1 mM DTT, 4% glycerol, room temperature, 30 min; GST-TFs on glutathione beads, 16-mer random dsDNA library, 0.1% formaldehyde crosslink after washing; high values mean tight binding
ELK1 = target: T1, ELK1 (Homo sapiens, UniProt P19419 1-428); conditions: protein: recombinant; tags: N-terminal GST; dsDNA, one strand shown
T1 sequence: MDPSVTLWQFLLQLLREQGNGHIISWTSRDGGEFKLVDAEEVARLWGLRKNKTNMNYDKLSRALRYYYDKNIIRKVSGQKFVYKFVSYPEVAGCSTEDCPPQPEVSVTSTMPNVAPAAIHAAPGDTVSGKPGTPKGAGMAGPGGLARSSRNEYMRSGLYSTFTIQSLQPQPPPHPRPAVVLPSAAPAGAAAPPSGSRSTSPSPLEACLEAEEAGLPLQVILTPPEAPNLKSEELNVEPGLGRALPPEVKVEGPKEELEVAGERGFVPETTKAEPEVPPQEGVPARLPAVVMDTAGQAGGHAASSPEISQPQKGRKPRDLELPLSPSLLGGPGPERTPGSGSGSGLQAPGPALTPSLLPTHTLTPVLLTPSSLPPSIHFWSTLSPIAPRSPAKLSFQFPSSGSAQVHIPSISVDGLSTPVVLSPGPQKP
How it was run: (§1)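 GST fusions of human transcription factors were expressed in yeast and captured with glutathione beads. Once given DNA barcodes and pooled alongside a tag-only sample, they were incubated for 30 min at room temperature with 200 nmole of a random double-stranded 16-mer DNA library in Tris/NaCl/DTT/glycerol buffer, then washed, crosslinked (0.1% formaldehyde), proximity-ligated, PCR-amplified and sequenced on an Illumina NextSeq500. The binding signal of each hexamer is its read frequency for a factor divided by its frequency for the tag-only sample.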

GABPA = target: T2, GABPA (Homo sapiens, UniProt Q06546 1-454); conditions: protein: recombinant; tags: N-terminal GST; dsDNA, one strand shown
T2 sequence: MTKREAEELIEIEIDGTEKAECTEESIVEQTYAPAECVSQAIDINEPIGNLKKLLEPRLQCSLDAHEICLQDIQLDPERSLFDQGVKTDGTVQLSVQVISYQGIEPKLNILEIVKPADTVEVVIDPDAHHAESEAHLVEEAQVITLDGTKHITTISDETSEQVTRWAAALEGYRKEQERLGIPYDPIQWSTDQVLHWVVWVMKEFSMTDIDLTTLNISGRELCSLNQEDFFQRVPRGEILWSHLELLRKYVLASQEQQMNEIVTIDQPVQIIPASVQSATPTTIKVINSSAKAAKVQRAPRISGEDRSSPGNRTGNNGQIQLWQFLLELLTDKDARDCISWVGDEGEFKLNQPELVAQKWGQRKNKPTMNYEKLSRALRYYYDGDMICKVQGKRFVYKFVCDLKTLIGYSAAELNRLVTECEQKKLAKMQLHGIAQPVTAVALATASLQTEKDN
How it was run: as §1

ERG = target: T3, ERG (Homo sapiens, UniProt P11308 1-479); conditions: protein: recombinant; tags: N-terminal GST; dsDNA, one strand shown
T3 sequence: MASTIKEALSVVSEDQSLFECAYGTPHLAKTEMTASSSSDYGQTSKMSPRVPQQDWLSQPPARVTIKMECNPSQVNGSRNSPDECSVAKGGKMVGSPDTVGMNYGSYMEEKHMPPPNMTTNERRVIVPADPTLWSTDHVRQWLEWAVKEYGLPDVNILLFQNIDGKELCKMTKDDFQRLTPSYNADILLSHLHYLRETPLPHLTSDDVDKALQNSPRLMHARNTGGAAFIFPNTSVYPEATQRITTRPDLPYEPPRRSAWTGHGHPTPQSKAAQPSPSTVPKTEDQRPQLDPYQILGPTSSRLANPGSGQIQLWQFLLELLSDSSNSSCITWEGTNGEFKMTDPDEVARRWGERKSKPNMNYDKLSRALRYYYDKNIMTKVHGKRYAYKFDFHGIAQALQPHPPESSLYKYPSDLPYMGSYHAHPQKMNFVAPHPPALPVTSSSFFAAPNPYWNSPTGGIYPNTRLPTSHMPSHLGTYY
How it was run: as §1

ELF1 = ELF1 (Homo sapiens, UniProt P32519 1-619); conditions: protein: recombinant; tags: N-terminal GST; dsDNA, one strand shown
ELF1, sequence (P32519 whole entry): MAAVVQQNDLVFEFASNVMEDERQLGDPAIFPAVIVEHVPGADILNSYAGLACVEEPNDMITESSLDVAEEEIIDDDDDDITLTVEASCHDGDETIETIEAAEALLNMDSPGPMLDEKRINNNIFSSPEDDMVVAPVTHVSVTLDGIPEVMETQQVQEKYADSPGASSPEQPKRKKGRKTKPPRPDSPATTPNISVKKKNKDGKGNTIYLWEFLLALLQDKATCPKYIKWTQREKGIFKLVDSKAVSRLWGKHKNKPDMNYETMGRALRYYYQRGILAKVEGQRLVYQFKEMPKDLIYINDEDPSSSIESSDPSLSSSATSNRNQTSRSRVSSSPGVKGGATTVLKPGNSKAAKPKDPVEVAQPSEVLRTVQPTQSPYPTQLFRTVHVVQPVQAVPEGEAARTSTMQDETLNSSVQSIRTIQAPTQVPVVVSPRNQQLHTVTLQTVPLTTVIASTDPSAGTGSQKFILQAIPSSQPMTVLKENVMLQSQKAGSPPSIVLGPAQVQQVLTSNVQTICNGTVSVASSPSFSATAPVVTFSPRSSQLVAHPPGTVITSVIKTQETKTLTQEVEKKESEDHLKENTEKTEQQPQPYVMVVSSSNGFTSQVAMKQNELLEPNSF
How it was run: as §1

EHF = target: T4, EHF (Homo sapiens, UniProt Q9NZC4 1-300); conditions: protein: recombinant; tags: N-terminal GST; dsDNA, one strand shown
T4 sequence: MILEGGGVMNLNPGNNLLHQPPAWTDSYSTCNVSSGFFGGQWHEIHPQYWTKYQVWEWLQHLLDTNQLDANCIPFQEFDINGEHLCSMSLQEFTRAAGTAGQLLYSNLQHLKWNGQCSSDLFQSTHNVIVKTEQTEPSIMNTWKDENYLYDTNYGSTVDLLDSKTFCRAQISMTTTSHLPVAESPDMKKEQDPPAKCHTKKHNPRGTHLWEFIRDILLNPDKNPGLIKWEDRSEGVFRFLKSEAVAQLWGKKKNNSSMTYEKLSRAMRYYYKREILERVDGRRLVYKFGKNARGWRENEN
How it was run: as §1

SPIB = SPIB (Homo sapiens, UniProt Q01892 1-262); conditions: protein: recombinant; tags: N-terminal GST; dsDNA, one strand shown
SPIB, sequence (Q01892 whole entry): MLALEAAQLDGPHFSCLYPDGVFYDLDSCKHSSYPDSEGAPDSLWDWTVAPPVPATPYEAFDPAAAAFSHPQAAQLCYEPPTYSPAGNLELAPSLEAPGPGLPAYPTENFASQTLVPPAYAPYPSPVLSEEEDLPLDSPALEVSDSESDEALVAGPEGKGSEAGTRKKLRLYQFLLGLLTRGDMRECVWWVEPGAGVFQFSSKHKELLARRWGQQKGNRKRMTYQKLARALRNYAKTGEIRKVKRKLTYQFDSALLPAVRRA
How it was run: as §1

HSF1 = HSF1 (Homo sapiens, UniProt Q00613 1-529); conditions: protein: recombinant; tags: N-terminal GST; chain copies: 3; dsDNA, one strand shown
HSF1, sequence (Q00613 whole entry): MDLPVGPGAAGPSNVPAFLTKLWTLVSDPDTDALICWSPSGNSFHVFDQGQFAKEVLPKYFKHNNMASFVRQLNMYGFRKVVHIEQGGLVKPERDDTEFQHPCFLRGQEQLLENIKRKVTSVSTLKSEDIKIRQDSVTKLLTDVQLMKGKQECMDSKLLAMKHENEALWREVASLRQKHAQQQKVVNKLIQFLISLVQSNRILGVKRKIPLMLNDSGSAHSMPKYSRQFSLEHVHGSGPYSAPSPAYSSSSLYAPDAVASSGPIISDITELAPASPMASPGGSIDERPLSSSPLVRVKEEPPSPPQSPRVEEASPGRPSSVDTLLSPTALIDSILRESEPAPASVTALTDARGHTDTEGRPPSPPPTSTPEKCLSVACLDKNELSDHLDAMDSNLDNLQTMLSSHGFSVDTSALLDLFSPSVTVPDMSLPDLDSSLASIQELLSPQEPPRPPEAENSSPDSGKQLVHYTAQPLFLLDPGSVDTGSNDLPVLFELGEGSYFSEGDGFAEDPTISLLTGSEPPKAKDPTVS
How it was run: as §1

ELF4 = ELF4 (Homo sapiens, UniProt Q99607 1-663); conditions: protein: recombinant; tags: N-terminal GST; dsDNA, one strand shown
ELF4, sequence (Q99607 whole entry): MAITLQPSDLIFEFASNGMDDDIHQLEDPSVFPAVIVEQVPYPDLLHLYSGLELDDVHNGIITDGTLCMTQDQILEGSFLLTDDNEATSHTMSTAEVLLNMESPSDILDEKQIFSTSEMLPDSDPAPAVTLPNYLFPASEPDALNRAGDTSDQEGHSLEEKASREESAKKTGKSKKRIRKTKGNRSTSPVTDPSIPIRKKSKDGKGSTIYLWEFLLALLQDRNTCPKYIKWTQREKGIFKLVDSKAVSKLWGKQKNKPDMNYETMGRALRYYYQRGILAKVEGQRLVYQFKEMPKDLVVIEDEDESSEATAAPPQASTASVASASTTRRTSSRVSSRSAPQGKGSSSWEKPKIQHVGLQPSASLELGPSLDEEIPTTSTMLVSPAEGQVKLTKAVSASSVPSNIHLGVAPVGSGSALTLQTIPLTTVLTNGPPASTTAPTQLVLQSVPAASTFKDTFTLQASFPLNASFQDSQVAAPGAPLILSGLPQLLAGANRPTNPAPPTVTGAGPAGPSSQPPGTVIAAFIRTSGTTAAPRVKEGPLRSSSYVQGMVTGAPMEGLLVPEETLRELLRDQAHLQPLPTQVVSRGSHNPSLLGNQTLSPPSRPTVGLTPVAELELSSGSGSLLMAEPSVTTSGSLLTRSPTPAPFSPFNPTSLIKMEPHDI
How it was run: as §1

ELK4 = target: T5, ELK4 (Homo sapiens, UniProt P28324-2 1-405); conditions: protein: recombinant; tags: N-terminal GST; dsDNA, one strand shown
T5 sequence: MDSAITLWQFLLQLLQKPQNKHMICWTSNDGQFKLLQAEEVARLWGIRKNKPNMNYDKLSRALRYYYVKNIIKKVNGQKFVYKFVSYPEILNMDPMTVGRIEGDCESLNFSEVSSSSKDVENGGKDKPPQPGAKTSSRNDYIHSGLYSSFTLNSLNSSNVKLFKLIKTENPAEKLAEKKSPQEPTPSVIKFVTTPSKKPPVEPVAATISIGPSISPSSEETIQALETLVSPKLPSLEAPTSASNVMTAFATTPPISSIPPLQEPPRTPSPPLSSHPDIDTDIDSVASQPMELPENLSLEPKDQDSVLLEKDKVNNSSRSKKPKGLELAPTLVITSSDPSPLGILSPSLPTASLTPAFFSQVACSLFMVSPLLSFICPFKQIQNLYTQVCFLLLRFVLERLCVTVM
How it was run: as §1

ELF3 = target: T6, ELF3 (Homo sapiens, UniProt P78545 1-371); conditions: protein: recombinant; tags: N-terminal GST; dsDNA, one strand shown
T6 sequence: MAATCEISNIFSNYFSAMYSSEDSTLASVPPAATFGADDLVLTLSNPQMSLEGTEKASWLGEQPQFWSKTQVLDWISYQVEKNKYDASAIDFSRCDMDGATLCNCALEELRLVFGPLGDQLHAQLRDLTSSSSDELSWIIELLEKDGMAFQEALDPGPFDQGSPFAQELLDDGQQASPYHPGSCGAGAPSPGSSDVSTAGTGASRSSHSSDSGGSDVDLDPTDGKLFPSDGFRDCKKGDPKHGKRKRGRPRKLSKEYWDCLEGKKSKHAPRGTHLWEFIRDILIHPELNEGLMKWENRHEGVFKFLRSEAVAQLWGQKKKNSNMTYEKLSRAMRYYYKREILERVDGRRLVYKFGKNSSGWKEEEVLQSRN
How it was run: as §1

CRX = CRX (Homo sapiens, UniProt O43186 1-299); conditions: protein: recombinant; tags: N-terminal GST; dsDNA, one strand shown
CRX, sequence (O43186 whole entry): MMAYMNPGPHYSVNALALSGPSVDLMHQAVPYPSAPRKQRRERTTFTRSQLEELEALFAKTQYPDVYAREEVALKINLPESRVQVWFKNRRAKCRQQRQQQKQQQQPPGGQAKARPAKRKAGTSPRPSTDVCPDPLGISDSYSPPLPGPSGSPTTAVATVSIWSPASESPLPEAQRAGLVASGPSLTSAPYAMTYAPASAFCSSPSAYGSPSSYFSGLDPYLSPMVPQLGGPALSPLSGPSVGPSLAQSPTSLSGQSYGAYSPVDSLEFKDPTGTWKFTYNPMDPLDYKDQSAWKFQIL
How it was run: as §1

ETV1 = ETV1 (Homo sapiens, UniProt P50549 1-477); conditions: protein: recombinant; tags: N-terminal GST; dsDNA, one strand shown
ETV1, sequence (P50549 whole entry): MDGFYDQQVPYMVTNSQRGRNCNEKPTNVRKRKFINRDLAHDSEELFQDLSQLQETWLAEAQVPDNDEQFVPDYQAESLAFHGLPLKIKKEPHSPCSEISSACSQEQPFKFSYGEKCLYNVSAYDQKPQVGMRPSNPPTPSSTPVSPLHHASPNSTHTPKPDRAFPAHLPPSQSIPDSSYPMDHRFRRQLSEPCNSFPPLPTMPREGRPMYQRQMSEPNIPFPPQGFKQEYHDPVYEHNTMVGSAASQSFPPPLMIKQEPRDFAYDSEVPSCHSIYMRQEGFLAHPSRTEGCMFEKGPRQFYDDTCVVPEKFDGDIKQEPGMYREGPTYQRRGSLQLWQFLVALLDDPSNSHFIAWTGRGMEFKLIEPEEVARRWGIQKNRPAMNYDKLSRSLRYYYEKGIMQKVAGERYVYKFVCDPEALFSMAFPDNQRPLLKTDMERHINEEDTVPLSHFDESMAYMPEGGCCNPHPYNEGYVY
How it was run: as §1

ERF = target: T7, ERF (Homo sapiens, UniProt P50548 1-548); conditions: protein: recombinant; tags: N-terminal GST; dsDNA, one strand shown
T7 sequence: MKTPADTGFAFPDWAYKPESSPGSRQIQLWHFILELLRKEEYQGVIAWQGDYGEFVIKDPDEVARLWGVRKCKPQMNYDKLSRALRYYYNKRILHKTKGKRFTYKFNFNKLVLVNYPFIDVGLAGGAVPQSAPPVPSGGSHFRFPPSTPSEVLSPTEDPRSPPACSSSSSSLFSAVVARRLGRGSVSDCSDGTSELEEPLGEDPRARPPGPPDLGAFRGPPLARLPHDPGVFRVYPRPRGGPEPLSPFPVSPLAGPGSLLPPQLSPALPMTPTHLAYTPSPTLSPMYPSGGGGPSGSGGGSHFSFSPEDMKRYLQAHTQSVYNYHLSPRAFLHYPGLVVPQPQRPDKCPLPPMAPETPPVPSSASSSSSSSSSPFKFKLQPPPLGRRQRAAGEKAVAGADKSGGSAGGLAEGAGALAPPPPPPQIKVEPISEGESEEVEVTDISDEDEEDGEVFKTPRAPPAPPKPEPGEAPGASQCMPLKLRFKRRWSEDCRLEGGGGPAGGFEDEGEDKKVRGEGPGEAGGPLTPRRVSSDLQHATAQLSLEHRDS
How it was run: as §1

ETV3L = target: T8, ETV3L (Homo sapiens, UniProt Q6ZN32 1-361); conditions: protein: recombinant; tags: N-terminal GST; dsDNA, one strand shown
T8 sequence: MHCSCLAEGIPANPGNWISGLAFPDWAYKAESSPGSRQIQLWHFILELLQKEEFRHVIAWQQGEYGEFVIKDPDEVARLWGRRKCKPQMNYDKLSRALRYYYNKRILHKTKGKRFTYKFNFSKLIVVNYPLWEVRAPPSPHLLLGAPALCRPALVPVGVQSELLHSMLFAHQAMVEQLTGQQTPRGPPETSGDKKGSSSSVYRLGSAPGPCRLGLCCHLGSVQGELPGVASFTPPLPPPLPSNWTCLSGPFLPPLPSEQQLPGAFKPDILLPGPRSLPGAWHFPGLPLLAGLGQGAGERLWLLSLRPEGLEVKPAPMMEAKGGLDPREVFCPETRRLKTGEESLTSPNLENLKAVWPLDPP
How it was run: as §1

SPDEF = target: T9, SPDEF (Homo sapiens, UniProt O95238 1-335); conditions: protein: recombinant; tags: N-terminal GST; dsDNA, one strand shown
T9 sequence: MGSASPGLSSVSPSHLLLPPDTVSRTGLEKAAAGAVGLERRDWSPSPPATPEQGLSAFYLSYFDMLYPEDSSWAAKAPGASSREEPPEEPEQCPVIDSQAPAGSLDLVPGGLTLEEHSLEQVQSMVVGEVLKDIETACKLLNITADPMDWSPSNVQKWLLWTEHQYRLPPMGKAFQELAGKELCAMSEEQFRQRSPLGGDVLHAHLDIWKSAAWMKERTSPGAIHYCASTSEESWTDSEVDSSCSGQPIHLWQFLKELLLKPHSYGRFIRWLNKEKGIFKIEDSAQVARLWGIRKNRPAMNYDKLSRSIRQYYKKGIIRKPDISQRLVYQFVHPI
How it was run: as §1

ETV7 = target: T10, ETV7 (Homo sapiens, UniProt Q9Y603 1-341); conditions: protein: recombinant; tags: N-terminal GST; dsDNA, one strand shown
T10 sequence: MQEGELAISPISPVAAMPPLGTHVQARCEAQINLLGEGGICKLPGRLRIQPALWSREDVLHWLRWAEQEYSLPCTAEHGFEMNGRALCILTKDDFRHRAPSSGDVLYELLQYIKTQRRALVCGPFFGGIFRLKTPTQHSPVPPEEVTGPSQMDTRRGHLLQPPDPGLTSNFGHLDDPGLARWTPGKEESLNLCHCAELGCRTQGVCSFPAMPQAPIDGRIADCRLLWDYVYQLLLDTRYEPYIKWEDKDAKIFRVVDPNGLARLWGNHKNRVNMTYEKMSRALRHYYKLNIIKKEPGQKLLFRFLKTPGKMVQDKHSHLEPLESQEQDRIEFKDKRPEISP
How it was run: as §1

ELF5 = target: T11, ELF5 (Homo sapiens, UniProt Q9UKW6-2 1-255); conditions: protein: recombinant; tags: N-terminal GST; dsDNA, one strand shown
T11 sequence: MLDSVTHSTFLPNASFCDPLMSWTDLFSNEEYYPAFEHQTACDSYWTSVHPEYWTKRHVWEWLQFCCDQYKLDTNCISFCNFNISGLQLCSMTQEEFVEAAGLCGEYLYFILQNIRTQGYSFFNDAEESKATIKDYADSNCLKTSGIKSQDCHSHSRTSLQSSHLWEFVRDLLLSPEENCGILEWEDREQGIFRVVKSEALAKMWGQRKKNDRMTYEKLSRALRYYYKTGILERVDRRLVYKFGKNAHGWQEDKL
How it was run: as §1

ETV3 = target: T12, ETV3 (Homo sapiens, UniProt P41162-2 1-143); conditions: protein: recombinant; tags: N-terminal GST; dsDNA, one strand shown
T12 sequence: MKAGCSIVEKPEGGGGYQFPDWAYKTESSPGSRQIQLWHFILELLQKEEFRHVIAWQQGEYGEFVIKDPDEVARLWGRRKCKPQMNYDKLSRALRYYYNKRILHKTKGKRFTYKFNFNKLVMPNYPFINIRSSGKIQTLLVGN
How it was run: as §1

Sequence: GCGAAT
- binding signal (ELK1): 1.07 fold enrichment (6-mer frequency, TF over GST control)
- binding signal (GABPA): 1.05 fold enrichment (6-mer frequency, TF over GST control)
- binding signal (ERG): 1.08 fold enrichment (6-mer frequency, TF over GST control)
- binding signal (ELF1): 1.11 fold enrichment (6-mer frequency, TF over GST control)
- binding signal (EHF): 1.17 fold enrichment (6-mer frequency, TF over GST control)
- binding signal (SPIB): 1 fold enrichment (6-mer frequency, TF over GST control)
- binding signal (HSF1): 1.27 fold enrichment (6-mer frequency, TF over GST control)
- binding signal (ELF4): 1.02 fold enrichment (6-mer frequency, TF over GST control)
- binding signal (ELK4): 1.17 fold enrichment (6-mer frequency, TF over GST control)
- binding signal (ELF3): 1.12 fold enrichment (6-mer frequency, TF over GST control)
- binding signal (CRX): 1.08 fold enrichment (6-mer frequency, TF over GST control)
- binding signal (ETV1): 1.04 fold enrichment (6-mer frequency, TF over GST control)
- binding signal (ERF): 1.05 fold enrichment (6-mer frequency, TF over GST control)
- binding signal (ETV3L): 1.06 fold enrichment (6-mer frequency, TF over GST control)
- binding signal (SPDEF): 1.08 fold enrichment (6-mer frequency, TF over GST control)
- binding signal (ETV7): 1.04 fold enrichment (6-mer frequency, TF over GST control)
- binding signal (ELF5): 1.04 fold enrichment (6-mer frequency, TF over GST control)
- binding signal (ETV3): 1.07 fold enrichment (6-mer frequency, TF over GST control)
